# Test results published in PMC7862700, “An all-to-all approach to the identification of sequence-specific readers for epigenetic DNA modifications on cytosine”.
# Tests used:
# Experiment in all cases: DAPPL (digital affinity profiling via proximity ligation, sequencing); 10 mM Tris-HCl pH 7.5, 50 mM NaCl, 1 mM DTT, 4% glycerol, room temperature, 30 min; GST-TFs on glutathione beads, 16-mer random dsDNA library, 0.1% formaldehyde crosslink after washing; high values mean tight binding
# [1] = target: T1, FLI1 (Homo sapiens, UniProt Q01543 1-452); conditions: protein: recombinant; tags: N-terminal GST; dsDNA, one strand shown
# T1 sequence: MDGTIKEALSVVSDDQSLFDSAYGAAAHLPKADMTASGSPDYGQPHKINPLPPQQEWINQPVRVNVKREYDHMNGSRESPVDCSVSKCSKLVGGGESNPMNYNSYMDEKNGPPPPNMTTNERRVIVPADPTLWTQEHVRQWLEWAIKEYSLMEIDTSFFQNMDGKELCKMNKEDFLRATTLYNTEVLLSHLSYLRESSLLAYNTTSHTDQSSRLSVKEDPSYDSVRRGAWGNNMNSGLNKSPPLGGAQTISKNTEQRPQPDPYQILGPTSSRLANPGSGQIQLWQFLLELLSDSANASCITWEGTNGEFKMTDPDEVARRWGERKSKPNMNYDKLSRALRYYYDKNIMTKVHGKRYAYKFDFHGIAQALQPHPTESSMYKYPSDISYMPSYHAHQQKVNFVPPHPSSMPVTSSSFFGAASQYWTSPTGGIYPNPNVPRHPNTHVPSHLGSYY
# Procedure, shortened: (§1)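 GST fusions of human transcription factors were expressed in yeast and captured with glutathione beads. Once given DNA barcodes and pooled alongside a tag-only sample, they were incubated for 30 min at room temperature with 200 nmole of a random double-stranded 16-mer DNA library in Tris/NaCl/DTT/glycerol buffer, then washed, crosslinked (0.1% formaldehyde), proximity-ligated, PCR-amplified and sequenced on an Illumina NextSeq500. The binding signal of each hexamer is its read frequency for a factor divided by its frequency for the tag-only sample.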
# [2] = target: T2, ELK1 (Homo sapiens, UniProt P19419 1-428); conditions: protein: recombinant; tags: N-terminal GST; dsDNA, one strand shown
# T2 sequence: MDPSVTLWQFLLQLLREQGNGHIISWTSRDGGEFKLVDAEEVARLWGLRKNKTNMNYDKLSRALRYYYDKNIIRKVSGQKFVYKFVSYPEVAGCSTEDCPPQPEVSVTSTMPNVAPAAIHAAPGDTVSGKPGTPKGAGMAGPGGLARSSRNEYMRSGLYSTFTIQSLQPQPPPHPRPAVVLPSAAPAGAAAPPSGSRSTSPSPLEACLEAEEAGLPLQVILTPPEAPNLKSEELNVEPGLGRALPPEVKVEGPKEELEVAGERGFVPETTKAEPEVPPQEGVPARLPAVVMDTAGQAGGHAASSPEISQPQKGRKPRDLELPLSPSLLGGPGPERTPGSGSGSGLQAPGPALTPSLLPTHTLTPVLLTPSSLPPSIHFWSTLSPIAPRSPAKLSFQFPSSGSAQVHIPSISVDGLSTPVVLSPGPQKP
# Procedure, shortened: as §1
# [3] = target: T3, GABPA (Homo sapiens, UniProt Q06546 1-454); conditions: protein: recombinant; tags: N-terminal GST; dsDNA, one strand shown
# T3 sequence: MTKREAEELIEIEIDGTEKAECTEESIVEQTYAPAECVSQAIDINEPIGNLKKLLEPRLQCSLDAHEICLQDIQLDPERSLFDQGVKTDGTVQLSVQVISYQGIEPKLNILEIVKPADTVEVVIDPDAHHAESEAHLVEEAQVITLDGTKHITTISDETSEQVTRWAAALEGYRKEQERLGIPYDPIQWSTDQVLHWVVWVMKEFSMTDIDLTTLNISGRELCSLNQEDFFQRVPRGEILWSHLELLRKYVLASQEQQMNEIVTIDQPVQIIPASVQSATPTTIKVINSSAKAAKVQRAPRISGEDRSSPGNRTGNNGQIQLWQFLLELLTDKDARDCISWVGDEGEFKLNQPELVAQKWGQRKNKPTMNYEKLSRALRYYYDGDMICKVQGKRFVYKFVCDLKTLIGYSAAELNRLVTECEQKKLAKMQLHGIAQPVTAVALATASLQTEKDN
# Procedure, shortened: as §1
# [4] = target: T4, ERG (Homo sapiens, UniProt P11308 1-479); conditions: protein: recombinant; tags: N-terminal GST; dsDNA, one strand shown
# T4 sequence: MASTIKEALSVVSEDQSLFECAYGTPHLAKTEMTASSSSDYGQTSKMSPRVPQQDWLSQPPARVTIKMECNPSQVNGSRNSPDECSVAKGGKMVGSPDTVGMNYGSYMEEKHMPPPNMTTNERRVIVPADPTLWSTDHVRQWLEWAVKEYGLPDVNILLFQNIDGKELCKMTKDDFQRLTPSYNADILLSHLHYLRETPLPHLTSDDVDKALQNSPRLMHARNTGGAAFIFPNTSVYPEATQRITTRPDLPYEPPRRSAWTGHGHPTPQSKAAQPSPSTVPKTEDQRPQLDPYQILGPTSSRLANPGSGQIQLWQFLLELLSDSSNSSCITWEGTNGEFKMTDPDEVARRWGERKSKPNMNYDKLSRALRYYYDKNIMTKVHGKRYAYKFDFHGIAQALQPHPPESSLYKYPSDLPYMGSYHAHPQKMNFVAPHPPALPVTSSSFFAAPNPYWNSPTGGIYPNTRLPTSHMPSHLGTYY
# Procedure, shortened: as §1
# [5] = target: ELF1 (Homo sapiens, UniProt P32519 1-619); conditions: protein: recombinant; tags: N-terminal GST; dsDNA, one strand shown
# Procedure, shortened: as §1
# [6] = target: T5, EHF (Homo sapiens, UniProt Q9NZC4 1-300); conditions: protein: recombinant; tags: N-terminal GST; dsDNA, one strand shown
# T5 sequence: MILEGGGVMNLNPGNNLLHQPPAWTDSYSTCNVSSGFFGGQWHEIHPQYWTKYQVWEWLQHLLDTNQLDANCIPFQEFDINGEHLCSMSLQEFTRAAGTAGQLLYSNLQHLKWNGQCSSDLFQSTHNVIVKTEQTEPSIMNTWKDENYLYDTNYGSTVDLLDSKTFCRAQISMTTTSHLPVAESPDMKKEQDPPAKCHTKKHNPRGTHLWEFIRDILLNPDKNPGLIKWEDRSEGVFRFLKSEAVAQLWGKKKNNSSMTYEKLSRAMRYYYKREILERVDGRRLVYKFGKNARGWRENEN
# Procedure, shortened: as §1
# [7] = target: SPI1 (Homo sapiens, UniProt P17947 1-270); conditions: protein: recombinant; tags: N-terminal GST; dsDNA, one strand shown
# Procedure, shortened: as §1
# [8] = target: SPIB (Homo sapiens, UniProt Q01892 1-262); conditions: protein: recombinant; tags: N-terminal GST; dsDNA, one strand shown
# Procedure, shortened: as §1
# [9] = target: T6, ELK3 (Homo sapiens, UniProt P41970 1-407); conditions: protein: recombinant; tags: N-terminal GST; dsDNA, one strand shown
# T6 sequence: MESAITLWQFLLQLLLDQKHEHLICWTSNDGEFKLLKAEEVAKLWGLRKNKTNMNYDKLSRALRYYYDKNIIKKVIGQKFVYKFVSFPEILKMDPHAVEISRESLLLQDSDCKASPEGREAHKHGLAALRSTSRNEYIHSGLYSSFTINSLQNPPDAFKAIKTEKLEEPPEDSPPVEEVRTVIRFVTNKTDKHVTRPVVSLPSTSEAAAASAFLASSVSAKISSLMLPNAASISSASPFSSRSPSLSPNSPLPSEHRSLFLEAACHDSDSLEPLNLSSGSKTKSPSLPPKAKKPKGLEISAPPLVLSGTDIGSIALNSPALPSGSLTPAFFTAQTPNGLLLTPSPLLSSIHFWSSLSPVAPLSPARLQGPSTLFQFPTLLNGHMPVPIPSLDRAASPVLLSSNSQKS
# Procedure, shortened: as §1
# [10] = target: T7, FEV (Homo sapiens, UniProt Q99581 1-238); conditions: protein: recombinant; tags: N-terminal GST; dsDNA, one strand shown
# T7 sequence: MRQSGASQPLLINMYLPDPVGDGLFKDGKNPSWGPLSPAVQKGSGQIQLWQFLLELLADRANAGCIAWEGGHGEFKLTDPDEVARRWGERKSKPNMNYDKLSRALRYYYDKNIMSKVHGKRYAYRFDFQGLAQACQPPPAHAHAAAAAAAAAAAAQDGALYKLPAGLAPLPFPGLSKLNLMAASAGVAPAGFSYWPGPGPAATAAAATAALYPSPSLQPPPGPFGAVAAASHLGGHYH
# Procedure, shortened: as §1
# [11] = target: ETV5 (Homo sapiens, UniProt P41161 1-510); conditions: protein: recombinant; tags: N-terminal GST; dsDNA, one strand shown
# Procedure, shortened: as §1
# [12] = target: HSF1 (Homo sapiens, UniProt Q00613 1-529); conditions: protein: recombinant; tags: N-terminal GST; chain copies: 3; dsDNA, one strand shown
# Procedure, shortened: as §1
# [13] = target: T8, SPIC (Homo sapiens, UniProt Q8N5J4 1-248); conditions: protein: recombinant; tags: N-terminal GST; dsDNA, one strand shown
# T8 sequence: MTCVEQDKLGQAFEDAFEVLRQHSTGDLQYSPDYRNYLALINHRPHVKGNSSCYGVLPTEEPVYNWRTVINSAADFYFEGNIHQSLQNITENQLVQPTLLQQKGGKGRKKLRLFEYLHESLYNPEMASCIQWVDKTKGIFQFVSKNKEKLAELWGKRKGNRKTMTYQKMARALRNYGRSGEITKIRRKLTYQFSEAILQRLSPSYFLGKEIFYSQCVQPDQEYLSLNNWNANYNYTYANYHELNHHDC
# Procedure, shortened: as §1
# [14] = target: ELF4 (Homo sapiens, UniProt Q99607 1-663); conditions: protein: recombinant; tags: N-terminal GST; dsDNA, one strand shown
# Procedure, shortened: as §1
# [15] = target: T9, ELK4 (Homo sapiens, UniProt P28324-2 1-405); conditions: protein: recombinant; tags: N-terminal GST; dsDNA, one strand shown
# T9 sequence: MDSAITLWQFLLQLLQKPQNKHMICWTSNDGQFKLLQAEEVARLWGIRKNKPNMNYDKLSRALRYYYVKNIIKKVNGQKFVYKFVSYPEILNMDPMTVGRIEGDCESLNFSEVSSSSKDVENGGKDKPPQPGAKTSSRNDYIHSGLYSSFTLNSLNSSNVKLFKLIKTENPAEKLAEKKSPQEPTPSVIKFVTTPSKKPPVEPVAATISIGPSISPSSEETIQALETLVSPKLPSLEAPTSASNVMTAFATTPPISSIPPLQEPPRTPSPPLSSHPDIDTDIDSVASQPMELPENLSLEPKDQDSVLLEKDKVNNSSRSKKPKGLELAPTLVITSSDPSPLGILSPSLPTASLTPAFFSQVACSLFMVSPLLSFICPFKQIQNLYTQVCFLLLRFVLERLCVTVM
# Procedure, shortened: as §1
# [16] = target: T10, ETV2 (Homo sapiens, UniProt O00321 1-342); conditions: protein: recombinant; tags: N-terminal GST; dsDNA, one strand shown
# T10 sequence: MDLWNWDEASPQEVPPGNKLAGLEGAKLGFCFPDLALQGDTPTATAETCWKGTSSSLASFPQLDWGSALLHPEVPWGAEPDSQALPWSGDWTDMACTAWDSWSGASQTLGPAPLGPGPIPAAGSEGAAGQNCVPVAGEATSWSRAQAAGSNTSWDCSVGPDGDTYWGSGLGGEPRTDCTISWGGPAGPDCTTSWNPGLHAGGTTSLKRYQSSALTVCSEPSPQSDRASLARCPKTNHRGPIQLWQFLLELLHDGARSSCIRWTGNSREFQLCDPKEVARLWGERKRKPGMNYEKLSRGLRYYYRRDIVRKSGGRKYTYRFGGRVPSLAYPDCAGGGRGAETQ
# Procedure, shortened: as §1
# [17] = target: T11, ELF3 (Homo sapiens, UniProt P78545 1-371); conditions: protein: recombinant; tags: N-terminal GST; dsDNA, one strand shown
# T11 sequence: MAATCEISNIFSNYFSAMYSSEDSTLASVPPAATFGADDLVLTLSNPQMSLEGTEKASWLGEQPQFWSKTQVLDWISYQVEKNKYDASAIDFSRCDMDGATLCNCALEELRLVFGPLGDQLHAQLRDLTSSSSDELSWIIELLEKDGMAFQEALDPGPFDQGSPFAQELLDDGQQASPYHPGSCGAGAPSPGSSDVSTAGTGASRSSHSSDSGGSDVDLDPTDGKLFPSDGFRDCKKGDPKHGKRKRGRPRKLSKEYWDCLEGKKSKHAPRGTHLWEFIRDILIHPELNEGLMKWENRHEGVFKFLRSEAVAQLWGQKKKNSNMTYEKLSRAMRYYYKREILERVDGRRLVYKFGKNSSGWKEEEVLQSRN
# Procedure, shortened: as §1
# [18] = target: CRX (Homo sapiens, UniProt O43186 1-299); conditions: protein: recombinant; tags: N-terminal GST; dsDNA, one strand shown
# Procedure, shortened: as §1
# [19] = target: ETV1 (Homo sapiens, UniProt P50549 1-477); conditions: protein: recombinant; tags: N-terminal GST; dsDNA, one strand shown
# Procedure, shortened: as §1
# CRX, sequence (O43186 whole entry): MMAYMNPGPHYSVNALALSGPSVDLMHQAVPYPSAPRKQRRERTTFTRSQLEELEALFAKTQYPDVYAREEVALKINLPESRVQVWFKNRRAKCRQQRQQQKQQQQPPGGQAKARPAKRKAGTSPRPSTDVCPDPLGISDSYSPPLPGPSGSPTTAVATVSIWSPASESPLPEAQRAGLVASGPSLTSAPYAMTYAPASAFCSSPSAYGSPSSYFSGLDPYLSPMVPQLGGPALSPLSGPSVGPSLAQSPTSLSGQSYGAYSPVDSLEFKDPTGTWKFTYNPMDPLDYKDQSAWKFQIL
# ETV1, sequence (P50549 whole entry): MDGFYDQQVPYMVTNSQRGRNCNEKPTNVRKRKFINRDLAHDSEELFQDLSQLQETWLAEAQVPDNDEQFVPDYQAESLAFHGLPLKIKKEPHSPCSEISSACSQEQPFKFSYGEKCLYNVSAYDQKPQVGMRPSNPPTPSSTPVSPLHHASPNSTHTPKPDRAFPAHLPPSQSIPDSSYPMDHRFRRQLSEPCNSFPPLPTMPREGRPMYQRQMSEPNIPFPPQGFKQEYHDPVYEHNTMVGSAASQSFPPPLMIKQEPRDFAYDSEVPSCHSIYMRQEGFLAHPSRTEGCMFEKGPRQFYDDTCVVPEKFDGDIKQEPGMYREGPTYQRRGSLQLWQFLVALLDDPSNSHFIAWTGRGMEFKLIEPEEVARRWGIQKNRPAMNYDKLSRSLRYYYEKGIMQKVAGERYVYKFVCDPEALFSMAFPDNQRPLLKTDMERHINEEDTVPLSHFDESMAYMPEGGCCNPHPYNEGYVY
# ELF1, sequence (P32519 whole entry): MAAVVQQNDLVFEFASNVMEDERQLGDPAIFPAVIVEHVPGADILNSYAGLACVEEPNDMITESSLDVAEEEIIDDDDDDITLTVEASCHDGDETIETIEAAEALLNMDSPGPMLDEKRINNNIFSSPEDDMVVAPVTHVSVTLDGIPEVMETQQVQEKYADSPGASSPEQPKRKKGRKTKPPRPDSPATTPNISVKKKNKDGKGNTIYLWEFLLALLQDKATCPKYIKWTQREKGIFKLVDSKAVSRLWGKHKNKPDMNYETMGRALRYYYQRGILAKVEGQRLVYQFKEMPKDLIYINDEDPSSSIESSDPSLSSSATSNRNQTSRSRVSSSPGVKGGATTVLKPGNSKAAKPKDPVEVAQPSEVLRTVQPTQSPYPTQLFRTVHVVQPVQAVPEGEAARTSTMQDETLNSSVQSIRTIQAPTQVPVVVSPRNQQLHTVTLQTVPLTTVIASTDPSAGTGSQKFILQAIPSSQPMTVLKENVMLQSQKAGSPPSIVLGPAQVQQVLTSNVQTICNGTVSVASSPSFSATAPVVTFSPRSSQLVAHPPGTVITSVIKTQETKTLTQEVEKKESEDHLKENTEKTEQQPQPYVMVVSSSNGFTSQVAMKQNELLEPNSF
# HSF1, sequence (Q00613 whole entry): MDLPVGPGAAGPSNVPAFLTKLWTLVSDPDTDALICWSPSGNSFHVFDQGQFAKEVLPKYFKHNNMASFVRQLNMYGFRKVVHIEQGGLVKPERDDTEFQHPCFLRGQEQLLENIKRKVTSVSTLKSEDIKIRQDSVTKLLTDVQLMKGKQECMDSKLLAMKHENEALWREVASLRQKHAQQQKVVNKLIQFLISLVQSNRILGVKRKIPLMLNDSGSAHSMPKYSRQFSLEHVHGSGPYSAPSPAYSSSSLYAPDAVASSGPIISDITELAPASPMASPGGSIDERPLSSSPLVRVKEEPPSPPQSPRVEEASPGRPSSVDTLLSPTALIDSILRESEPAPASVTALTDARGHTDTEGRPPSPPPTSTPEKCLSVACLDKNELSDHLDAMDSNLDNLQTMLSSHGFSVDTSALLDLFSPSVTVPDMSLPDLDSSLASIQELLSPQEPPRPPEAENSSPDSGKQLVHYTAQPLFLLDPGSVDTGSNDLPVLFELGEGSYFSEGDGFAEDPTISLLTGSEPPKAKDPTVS
# ETV5, sequence (P41161 whole entry): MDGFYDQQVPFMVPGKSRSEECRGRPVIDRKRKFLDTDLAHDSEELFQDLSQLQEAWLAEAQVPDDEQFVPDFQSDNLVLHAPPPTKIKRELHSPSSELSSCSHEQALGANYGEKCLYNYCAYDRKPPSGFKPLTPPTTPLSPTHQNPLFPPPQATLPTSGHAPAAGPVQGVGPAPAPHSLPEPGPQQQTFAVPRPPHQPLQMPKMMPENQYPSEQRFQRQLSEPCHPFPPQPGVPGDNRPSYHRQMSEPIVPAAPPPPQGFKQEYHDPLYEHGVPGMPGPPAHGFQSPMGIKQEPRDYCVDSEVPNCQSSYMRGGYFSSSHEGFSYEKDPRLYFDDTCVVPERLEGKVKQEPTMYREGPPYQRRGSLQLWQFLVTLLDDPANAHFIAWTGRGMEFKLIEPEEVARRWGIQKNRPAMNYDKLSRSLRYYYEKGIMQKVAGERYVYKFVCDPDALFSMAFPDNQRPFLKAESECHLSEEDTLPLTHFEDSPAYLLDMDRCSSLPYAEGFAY
# SPIB, sequence (Q01892 whole entry): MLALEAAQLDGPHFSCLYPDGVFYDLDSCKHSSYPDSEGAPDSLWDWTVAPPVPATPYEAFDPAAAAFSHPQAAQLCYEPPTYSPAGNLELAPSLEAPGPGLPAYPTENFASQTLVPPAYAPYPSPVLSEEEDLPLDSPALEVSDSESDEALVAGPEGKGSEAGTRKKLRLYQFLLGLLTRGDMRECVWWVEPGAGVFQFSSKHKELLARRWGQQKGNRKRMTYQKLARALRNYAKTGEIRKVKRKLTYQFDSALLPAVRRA
# ELF4, sequence (Q99607 whole entry): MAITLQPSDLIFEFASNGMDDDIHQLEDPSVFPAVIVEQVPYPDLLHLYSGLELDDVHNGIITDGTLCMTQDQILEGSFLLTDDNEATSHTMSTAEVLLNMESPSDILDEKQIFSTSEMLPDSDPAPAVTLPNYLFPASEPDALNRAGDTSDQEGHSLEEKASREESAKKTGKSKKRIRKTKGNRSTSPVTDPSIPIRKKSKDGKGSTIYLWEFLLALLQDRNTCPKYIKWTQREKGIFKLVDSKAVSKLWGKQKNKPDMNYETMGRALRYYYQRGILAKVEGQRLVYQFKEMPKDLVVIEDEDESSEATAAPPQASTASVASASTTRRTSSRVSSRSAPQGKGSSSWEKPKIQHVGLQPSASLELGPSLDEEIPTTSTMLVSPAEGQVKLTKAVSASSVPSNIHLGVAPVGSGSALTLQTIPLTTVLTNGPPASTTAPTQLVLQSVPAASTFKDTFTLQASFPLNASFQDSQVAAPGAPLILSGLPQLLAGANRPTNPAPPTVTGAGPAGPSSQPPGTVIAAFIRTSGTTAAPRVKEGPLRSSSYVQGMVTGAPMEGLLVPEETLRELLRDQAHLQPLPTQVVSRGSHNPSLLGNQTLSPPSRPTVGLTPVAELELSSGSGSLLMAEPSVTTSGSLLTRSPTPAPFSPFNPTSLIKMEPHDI
sequence,measurement,setting,value
GAACCT,binding signal,[1],"1.09 fold enrichment (6-mer frequency, TF over GST control)"
same,binding signal,[2],"1.27 fold enrichment (6-mer frequency, TF over GST control)"
same,binding signal,[3],"1.06 fold enrichment (6-mer frequency, TF over GST control)"
same,binding signal,[4],"1.09 fold enrichment (6-mer frequency, TF over GST control)"
same,binding signal,[5],"1.13 fold enrichment (6-mer frequency, TF over GST control)"
same,binding signal,[6],"1.15 fold enrichment (6-mer frequency, TF over GST control)"
same,binding signal,[7],"1.11 fold enrichment (6-mer frequency, TF over GST control)"
same,binding signal,[8],"1.14 fold enrichment (6-mer frequency, TF over GST control)"
same,binding signal,[9],"1.18 fold enrichment (6-mer frequency, TF over GST control)"
same,binding signal,[10],"1.03 fold enrichment (6-mer frequency, TF over GST control)"
same,binding signal,[11],"1.1 fold enrichment (6-mer frequency, TF over GST control)"
same,binding signal,[12],"1.45 fold enrichment (6-mer frequency, TF over GST control)"
same,binding signal,[13],"1.09 fold enrichment (6-mer frequency, TF over GST control)"
same,binding signal,[14],"1.17 fold enrichment (6-mer frequency, TF over GST control)"
same,binding signal,[15],"1.07 fold enrichment (6-mer frequency, TF over GST control)"
same,binding signal,[16],"1.25 fold enrichment (6-mer frequency, TF over GST control)"
same,binding signal,[17],"1.15 fold enrichment (6-mer frequency, TF over GST control)"
same,binding signal,[18],"1.06 fold enrichment (6-mer frequency, TF over GST control)"
same,binding signal,[19],"1.05 fold enrichment (6-mer frequency, TF over GST control)"
